Source: PubChem BioAssay
NIH3T3 tox – Cytotoxic Profiling in NIH 3T3 Cell Line of Diverse Libraries Using Quantitative High-Throughput Screening | NIH 3T3 viability, CellTiter-Glo ATP luminescence, 48-72 h | Potency, µM (top dose mostly 96.7 µM), for the others: top-dose activity change, negative = cytotoxicity, usual class: inhibitors | 4.3% of 94,000 active | AID 1345082, 2018; also: % is scaled to controls: 0 for no effect and ±100 for the full control effect; nearly all actives have a fitted effect of over 55% in size
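Mouse fibroblast NIH 3T3 cells, 400 per well, received compound via pintool and were incubated for 48 or 72 hr prior to CellTiter-Glo ATP luminescence measurement.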
FLuc inh – Firefly luciferase inhibition profiling of diverse chemical library using quantitative high-throughput screening | Luciferin 4-monooxygenase (Photinus pyralis), P08659 | purified P. pyralis luciferase, luminescence, biochemical | Potency, µM (series often up to 115 µM), hits mostly inhibitors | 2.5% of 76,000 active | AID 1347043, 2019; also: % is scaled to controls: 0 for no effect and ±100 for the full control effect; nearly all actives have a fitted effect of over 65% in size
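Cell-free enzyme assay, 10nM P. pyralis luciferase, luciferin and ATP each at 10uM. Inhibition profiled over a 6-point titration, read as luminescence.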
HEK293 tox – Cytotoxic Profiling in HEK 293 Cell Line of Diverse Libraries Using Quantitative High-Throughput Screening; HEK 293 viability, ATP luminescence (CellTiter-Glo), 48-72 h; Potency, µM (top dose mostly 115 µM), for the others: at the top dose activity change, negative = cytotoxicity, usual class: inhibitors; 6.6% of 94,000 active; also: % is scaled to controls: 0 for no effect and ±100 for the full control effect; nearly all actives have a fitted effect of over 60% in size
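Luminescence from cellular ATP, measured with CellTiter-Glo, indicates HEK 293 viability. Cells plated at 250 cells/well are treated with compound for 48 or 72 hr at 37 degree Celsius before reagent addition.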
GPT2 inh – Primary qHTS assay for inhibitors of Glutamate pyruvate transaminase 2 (GPT2); Recombinant GPT2, coupled pyruvate oxidase/HRP Amplex Red fluorescence; Potency, µM (series often up to 57.7 µM), inactives show top-dose activity change, negative = inhibition, usual class: inhibitors; 0.25% of 100,000 active; AID 1671188, 2021; also: % is scaled to controls: 0 for no effect and ±100 for the full control effect; nearly all actives have a fitted effect of over 60% in size
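Recombinant GPT2 (10ng/uL) with 250uM a-KG and 2mM L-alanine, 30 min at room temperature, in HEPES pH 7.5 buffer. Pyruvate detected by pyruvate oxidase/HRP/Amplex Red fluorescence after 30 min in the dark; AOA (50uM) as positive control.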
NPR1 antag – Natriuretic polypeptide receptor (hNpr1) antagonism - Primary qHTS; 1.6% of 76,000 active; HEK293 hNpr1 GloSensor cGMP, ANP-stimulated luminescence; Atrial natriuretic peptide receptor 1 (Homo sapiens), P16066; Potency, µM (highest dose often 46.3 µM), inactives show top-dose activity change, negative = inhibition, usual class: inhibitors; AID 1347048, 2019; calls by dose curve; also: % is scaled to controls: 0 for no effect and ±100 for the full control effect; nearly all actives have a fitted effect of over 60% in size
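Compound pre-incubated 30 min at room temperature on GloSensor-loaded HEK293 cells stably carrying hNpr1 and the pGS-40F cGMP biosensor. Stimulation uses hNppA at 0.1 nM final; luminescence is taken at baseline and 20 min post-agonist.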
Npr1 antag conf – Natriuretic polypeptide receptor (hNpr1) antagonism - Confirmation; 76% of 1,400 active; Potency, µM (series often up to 57.6 µM), inactives show at the highest dose activity change, negative = inhibition, usual class: inhibitors; AID 1347044, 2019; HEK293 hNpr1 cGMP GloSensor luminescence, ANP-stimulated; shares compounds with NPR1 antag; calls by dose curve; also: nearly all actives have a fitted effect of over 70% in size
NPR2 antag – Natriuretic polypeptide receptor (hNpr2) antagonism - Subtype selectivity assay; shares compounds with NPR1 antag; 67% of 1,400 active; HEK293 hNpr2 GloSensor cGMP luminescence, CNP-stimulated; Potency, µM (highest dose often 57.6 µM), inactives show at the top dose activity change, negative = inhibition, usual class: inhibitors; calls by dose curve; also: nearly all actives have a fitted effect of over 70% in size
FLuc counter – Natriuretic polypeptide receptor (hNpr1) antagonism - Confirmation firefly luciferase (FLuc) inhibition counterscreen; shares compounds with NPR1 antag; AID 1347047, 2019; Potency, µM (titrated, usually from 57.6 µM), for inactives: top-dose activity change, negative = inhibition, hits mostly inhibitors; purified FLuc enzyme, luminescence, Km substrate; 0.7% of 1,400 active; also: series mostly up to about 58 µM; 0% is about no effect
GloSensor cGMP – Natriuretic polypeptide receptor (hNpr1) antagonism - Counterscreen GloSensor control cell line | shares compounds with NPR1 antag | HEK293 GloSensor cGMP, SNP-stimulated, luminescence | Potency, µM (highest dose often 57.6 µM), for the others: top-dose activity change, negative = inhibition, most hits filed as inhibitors | 69% of 1,400 active | AID 1347051, 2019; calls by dose curve; also: % is scaled to controls: 0 for no effect and ±100 for the full control effect; nearly all actives have a fitted effect of over 70% in size
Active calls of the source: *; [ ] = another dose, or the depositor's remark. This is a sample that favours compounds with a hit; in the whole collection about 10% have one here. Unless noted, calls follow the shape of the dose curve; as a rule, active = well fitted curve in the direction sought with a large enough effect; inconclusive = small, poorly fitted or top-dose-only effect, or another doubt; inactive = no such curve, though single readings can be large; an effect the other way counts as inactive or inconclusive. Potency is read from the fitted curve at half-maximal effect.

What do the screens show for `C[N+](C)([O-])CCNc1ccc(NCC[N+](C)(C)[O-])c2c1C(=O)c1c(O)ccc(O)c1C2=O`?
GPT2 inh: -29.6%

What do the screens show for `CC(=O)N1CCN(C(=O)c2nc3cccnc3n(C3CC3)c2=O)CC1`?
NIH3T3 tox: -8.9%[138 µM]; HEK293 tox: -0.5%[172 µM]; GPT2 inh: inactive

How did Fc1ccccc1CN1CC[C@H](c2nnc(Cc3ccccc3)o2)C1 do in these assays?
NIH3T3 tox: -9.4%[138 µM]; FLuc inh: inactive; HEK293 tox: -10.3%[172 µM]; GPT2 inh: -10.5%[88.5 µM]; NPR1 antag: 2.1%[70.6 µM]

Results for CCc1noc(-c2cn(C3CCN(C(=O)c4sccc4C)CC3)nn2)n1 ?
NIH3T3 tox: -29.5%; FLuc inh: inactive; HEK293 tox: -13.7%; GPT2 inh: inactive; NPR1 antag: 8.5%

Results for COc1ccc(OC)c(NC(=O)Cn2c(N3CCC(C)CC3)nc(C)cc2=O)c1 ?
NIH3T3 tox: inconclusive; FLuc inh: inactive; HEK293 tox: inconclusive; GPT2 inh: 3.1%; NPR1 antag: 12.6µM*; Npr1 antag conf: 21.7µM*; NPR2 antag: 21.7µM*; FLuc counter: 3.9%; GloSensor cGMP: 24.3µM*

How did Cn1ccc2c(C(=O)NCc3cccnc3)nc(Nc3ccccc3)cc21 do in these assays?
NIH3T3 tox: inconclusive; FLuc inh: inactive; HEK293 tox: 63.1µM*; GPT2 inh: inactive; NPR1 antag: inconclusive; Npr1 antag conf: 35.3µM*; NPR2 antag: 35.3µM*; FLuc counter: -24.3%[86.2 µM]; GloSensor cGMP: 31.4µM*

What do the screens show for `COc1ccc(OC)c(CN2CCCn3nc(C)c(-c4ccccc4C(C)C)c32)c1`?
NIH3T3 tox: 35.5µM*; FLuc inh: inactive; HEK293 tox: 63.1µM*; GPT2 inh: inactive; NPR1 antag: -26.9%[70.6 µM]; Npr1 antag conf: 39.6µM*; NPR2 antag: 39.6µM*; FLuc counter: 1.9%[86.2 µM]; GloSensor cGMP: inconclusive

How did Cc1nncn1C1CN(S(=O)(=O)c2ccc3c(c2)CCC3)C1 do in these assays?
NIH3T3 tox: -25.8%; HEK293 tox: -28.5%; GPT2 inh: -1.7%
